Measurements as given in the supplement of paper PMC10849652.
About 7,900 targets were measured; listed, in parts, are those with a hit and a random draw of the rest. About 0.6% of all pairs of compound and target were hits. A number with no mark means an inactive call.

Assays:
Experiment in all cases: log2 fold change, soluble protein after heating vs DMSO (PISA); higher = thermal stabilisation; K562 cells, 10 uM, 30 min; active = over 0.2 and 3.5 SD of the protein, either way, in both replicates (recomputed)
[1] = compound: CC1=C(C=C(C=C1)NC(=O)C2=CC(=CC=C2)C(C)(C)C#N)NC3=CC4=C(C=C3)N=CN(C4=O)C
Outline: (§1)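 K562 cells at 2×10^6 cells/mL were exposed to 10 μM compound for 30 min, then aliquots were heated for 3 min across 48°C-58°C, pooled, and extracted in PBS containing 0.5% NP-40 at 4°C. The supernatant after 21,000xg for 90 min was taken as soluble protein and measured by TMTpro 16plex LC-MS/MS with channel sums equalised. Thermal stability is reported relative to control samples, with values from duplicates. Fold changes are given on a log2 scale.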

[2] = compound: CC1=C(C=C(C=C1)NC(=O)C2=CC(=CC=C2)N(C)C)NC(=O)C3=CC=C(C=C3)O
Outline: as §1

[3] = compound: CC1=CC=C(C=C1)SC2=C3C=C(SC3=CN=C2)C(=O)N
Outline: as §1

[4] = compound: CC1=NC(=CC=C1)C2=C(N=C(N2)C(C)(C)C)C3=CC4=NC=CN=C4C=C3
Outline: as §1

Nexturastat A = compound: CCCCN(Cc1ccc(C(=O)NO)cc1)C(=O)Nc1ccccc1 [Nexturastat A]
Outline: as §1

vemurafenib = compound: CCCS(=O)(=O)Nc1ccc(F)c(C(=O)c2c[nH]c3ncc(-c4ccc(Cl)cc4)cc23)c1F [vemurafenib]
Outline: as §1

[5] = compound: CCCS(=O)(=O)Nc1ccc(F)c(C(=O)c2c[nH]c3ncc(Cl)cc23)c1F
Outline: as §1

[6] = compound: CCCc1cc(C)[nH]c(=O)c1CNC(=O)c1cc(-c2ccnc(N3CCN(C)CC3)c2)cc2c1cnn2C(C)C
Outline: as §1

givinostat = compound: CCN(CC)Cc1ccc2cc(COC(=O)Nc3ccc(C(=O)NO)cc3)ccc2c1 [givinostat]
Outline: as §1

barasertib = compound: CCN(CCCOc1ccc2c(Nc3cc(CC(=O)Nc4cccc(F)c4)[nH]n3)ncnc2c1)CCOP(=O)(O)O [barasertib]
Outline: as §1

[7] = compound: CC[C@@H]1C(=O)N(C)c2cnc(Nc3ccc(C(=O)NC4CCN(C)CC4)cc3OC)nc2N1C1CCCC1
Outline: as §1

volasertib = compound: CC[C@@H]1C(=O)N(C)c2cnc(Nc3ccc(C(=O)N[C@H]4CC[C@H](N5CCN(CC6CC6)CC5)CC4)cc3OC)nc2N1C(C)C [volasertib]
Outline: as §1

[8] = compound: CC[C@H](C)N1C=C(C2=C(C=C(C=C21)C3=CN=C(C=C3)N4CCNCC4)C(=O)NCC5=C(C=C(NC5=O)C)C)C
Outline: as §1

epoxomicin = compound: CC[C@H](C)[C@@H](C(=O)N[C@@H]([C@@H](C)O)C(=O)N[C@@H](CC(C)C)C(=O)[C@]1(CO1)C)NC(=O)[C@H]([C@@H](C)CC)N(C)C(=O)C [epoxomicin]
Outline: as §1

[9] = compound: CCn1c(C(=O)N(C2CC2)C2CC2)cc2c3c(ncn3C)c(Nc3cc(C)n(C)n3)nc21
Outline: as §1

[10] = compound: CCn1cc(-c2ccnc3[nH]c(-c4cccc(CN(C)C)c4)cc23)c(-c2ccc(NC(=O)N(C)C)cc2)n1
Outline: as §1

[11] = compound: CN(C)CC(=O)Nc1ccc2[nH]c(=O)c3ccccc3c2c1
Outline: as §1

rosiglitazone = compound: CN(CCOC1=CC=C(C=C1)C[C@H]2C(=O)NC(=O)S2)C3=CC=CC=N3 (racemic) [rosiglitazone]
Outline: as §1

[12] = compound: CN1C2=C(C3=C1C(=O)N(N=C3)CC4=CC(=CC=C4)N)SC(=C2)S(=O)C
Outline: as §1

[13] = compound: CN1CCC(CNc2ccc3ncc(-c4cccc(OC(F)(F)F)c4)n3n2)CC1
Outline: as §1

Sequence of UniProt Q16740 (Q16740 whole entry, looked up): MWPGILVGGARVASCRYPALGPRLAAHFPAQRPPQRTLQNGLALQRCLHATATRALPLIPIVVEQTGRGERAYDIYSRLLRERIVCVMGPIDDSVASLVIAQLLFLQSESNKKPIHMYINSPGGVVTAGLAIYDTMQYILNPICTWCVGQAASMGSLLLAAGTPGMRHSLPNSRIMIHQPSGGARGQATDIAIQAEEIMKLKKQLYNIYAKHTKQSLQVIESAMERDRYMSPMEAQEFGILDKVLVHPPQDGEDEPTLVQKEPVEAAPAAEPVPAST
Sequence of UniProt P48509 (P48509 whole entry, looked up): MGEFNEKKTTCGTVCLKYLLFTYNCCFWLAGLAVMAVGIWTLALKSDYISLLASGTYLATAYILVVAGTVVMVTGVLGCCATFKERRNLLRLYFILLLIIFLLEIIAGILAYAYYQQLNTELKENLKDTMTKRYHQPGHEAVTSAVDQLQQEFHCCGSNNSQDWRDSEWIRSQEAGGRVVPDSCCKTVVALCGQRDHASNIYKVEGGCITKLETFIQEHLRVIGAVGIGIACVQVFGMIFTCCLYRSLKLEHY
Sequence of UniProt O14578 (O14578 whole entry, looked up): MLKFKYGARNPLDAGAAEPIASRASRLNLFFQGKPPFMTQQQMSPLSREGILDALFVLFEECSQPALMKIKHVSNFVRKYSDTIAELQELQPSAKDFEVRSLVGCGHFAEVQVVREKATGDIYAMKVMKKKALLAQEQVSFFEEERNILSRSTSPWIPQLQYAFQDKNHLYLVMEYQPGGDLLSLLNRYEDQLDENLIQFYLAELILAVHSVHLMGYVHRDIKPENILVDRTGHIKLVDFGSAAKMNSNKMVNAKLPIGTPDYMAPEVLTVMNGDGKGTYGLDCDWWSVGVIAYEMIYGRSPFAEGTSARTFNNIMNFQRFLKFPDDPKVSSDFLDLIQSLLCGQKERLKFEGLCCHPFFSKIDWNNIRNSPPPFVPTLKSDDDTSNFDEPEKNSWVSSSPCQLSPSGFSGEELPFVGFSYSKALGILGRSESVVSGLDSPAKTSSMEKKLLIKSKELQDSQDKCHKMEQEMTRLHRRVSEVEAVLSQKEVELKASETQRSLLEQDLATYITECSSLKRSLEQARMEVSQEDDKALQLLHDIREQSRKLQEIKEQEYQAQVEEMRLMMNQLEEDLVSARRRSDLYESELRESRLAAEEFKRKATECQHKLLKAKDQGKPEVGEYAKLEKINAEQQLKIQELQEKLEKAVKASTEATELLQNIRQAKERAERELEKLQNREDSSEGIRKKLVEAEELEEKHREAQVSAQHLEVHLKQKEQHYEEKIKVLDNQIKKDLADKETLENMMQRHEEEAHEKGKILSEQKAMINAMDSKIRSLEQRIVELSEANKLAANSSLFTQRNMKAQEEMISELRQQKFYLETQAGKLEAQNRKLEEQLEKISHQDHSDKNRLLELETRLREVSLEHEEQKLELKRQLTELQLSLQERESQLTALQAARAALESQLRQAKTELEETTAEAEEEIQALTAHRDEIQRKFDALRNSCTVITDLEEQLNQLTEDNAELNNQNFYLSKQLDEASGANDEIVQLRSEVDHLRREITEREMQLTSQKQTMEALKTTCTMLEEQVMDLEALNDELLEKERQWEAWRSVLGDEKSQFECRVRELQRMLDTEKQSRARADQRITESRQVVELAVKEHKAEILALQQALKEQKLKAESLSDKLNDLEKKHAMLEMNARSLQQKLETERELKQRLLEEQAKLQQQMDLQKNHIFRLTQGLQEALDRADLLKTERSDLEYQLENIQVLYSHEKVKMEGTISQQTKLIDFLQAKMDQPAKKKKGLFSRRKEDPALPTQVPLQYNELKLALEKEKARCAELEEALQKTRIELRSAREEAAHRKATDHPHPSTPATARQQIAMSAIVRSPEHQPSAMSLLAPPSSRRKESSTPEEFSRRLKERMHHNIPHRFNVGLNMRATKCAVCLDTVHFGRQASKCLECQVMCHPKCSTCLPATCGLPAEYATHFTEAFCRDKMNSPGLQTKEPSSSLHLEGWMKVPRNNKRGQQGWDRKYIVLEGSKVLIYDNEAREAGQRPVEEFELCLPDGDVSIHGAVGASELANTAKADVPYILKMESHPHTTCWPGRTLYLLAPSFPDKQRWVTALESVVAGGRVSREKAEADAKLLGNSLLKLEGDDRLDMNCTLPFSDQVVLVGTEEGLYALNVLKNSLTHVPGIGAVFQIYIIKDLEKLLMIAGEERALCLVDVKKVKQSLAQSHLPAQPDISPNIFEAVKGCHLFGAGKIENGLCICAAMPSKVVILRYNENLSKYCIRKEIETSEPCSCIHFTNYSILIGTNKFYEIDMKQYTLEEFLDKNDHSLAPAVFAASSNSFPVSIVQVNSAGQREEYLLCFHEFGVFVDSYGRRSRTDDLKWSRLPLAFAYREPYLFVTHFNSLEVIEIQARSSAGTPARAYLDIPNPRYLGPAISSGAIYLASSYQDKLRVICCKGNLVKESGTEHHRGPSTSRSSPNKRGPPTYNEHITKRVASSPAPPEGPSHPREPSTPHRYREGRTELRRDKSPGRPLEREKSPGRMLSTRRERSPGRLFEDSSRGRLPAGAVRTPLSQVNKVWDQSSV
Sequence of UniProt Q8IWY9 (Q8IWY9 whole entry, looked up): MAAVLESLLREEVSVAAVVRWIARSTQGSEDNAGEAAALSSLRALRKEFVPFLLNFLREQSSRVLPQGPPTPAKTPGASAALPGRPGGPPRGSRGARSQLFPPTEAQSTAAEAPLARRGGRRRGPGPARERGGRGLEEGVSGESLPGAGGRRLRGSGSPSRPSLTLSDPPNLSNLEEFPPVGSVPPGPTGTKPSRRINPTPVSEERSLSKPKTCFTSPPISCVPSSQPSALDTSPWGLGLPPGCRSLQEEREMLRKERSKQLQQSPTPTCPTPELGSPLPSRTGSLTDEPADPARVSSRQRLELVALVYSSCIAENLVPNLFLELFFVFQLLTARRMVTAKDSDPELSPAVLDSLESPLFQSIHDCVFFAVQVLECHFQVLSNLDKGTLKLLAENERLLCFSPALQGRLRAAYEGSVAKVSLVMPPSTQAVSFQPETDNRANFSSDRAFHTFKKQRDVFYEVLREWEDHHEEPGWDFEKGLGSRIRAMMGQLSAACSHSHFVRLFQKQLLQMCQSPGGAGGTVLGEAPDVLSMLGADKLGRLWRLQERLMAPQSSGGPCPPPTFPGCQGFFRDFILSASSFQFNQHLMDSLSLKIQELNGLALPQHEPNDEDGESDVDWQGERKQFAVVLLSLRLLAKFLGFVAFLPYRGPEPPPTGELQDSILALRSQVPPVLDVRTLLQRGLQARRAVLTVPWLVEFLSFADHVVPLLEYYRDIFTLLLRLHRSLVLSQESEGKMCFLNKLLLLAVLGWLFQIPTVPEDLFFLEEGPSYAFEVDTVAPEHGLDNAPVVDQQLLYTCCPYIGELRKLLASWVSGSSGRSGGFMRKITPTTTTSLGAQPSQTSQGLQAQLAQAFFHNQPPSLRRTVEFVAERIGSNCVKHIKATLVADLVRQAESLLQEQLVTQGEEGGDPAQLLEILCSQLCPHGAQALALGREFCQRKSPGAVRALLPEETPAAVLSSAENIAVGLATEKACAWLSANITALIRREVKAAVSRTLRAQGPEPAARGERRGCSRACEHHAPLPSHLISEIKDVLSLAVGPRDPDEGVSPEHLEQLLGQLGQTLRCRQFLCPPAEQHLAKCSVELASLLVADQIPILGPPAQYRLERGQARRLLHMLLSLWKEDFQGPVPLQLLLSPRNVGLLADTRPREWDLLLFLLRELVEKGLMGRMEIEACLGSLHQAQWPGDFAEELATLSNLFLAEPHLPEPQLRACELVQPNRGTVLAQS
Sequence of UniProt P19397 (P19397 whole entry, looked up): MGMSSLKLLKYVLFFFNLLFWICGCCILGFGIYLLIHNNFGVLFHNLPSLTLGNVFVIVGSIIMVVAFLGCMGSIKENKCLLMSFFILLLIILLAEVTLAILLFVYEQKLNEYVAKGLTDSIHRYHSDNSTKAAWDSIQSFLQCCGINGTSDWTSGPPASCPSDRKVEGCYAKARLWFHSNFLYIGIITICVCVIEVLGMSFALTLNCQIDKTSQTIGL
Sequence of UniProt Q96CF2 (Q96CF2 whole entry, looked up): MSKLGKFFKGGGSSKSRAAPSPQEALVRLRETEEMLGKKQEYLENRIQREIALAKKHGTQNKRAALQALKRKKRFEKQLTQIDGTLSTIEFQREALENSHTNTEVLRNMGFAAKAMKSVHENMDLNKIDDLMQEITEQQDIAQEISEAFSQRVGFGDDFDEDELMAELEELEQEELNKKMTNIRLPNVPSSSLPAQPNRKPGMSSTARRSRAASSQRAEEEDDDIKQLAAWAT
Sequence of UniProt Q99439 (Q99439 whole entry, looked up): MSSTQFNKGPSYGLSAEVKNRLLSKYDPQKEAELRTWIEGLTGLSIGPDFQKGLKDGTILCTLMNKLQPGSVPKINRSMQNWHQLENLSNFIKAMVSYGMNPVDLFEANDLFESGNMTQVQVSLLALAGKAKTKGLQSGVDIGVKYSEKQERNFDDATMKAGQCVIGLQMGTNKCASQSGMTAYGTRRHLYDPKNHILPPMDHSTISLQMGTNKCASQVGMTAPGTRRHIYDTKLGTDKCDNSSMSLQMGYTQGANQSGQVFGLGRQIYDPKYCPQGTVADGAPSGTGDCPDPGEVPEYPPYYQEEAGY
Sequence of UniProt Q9NRR8 (Q9NRR8 whole entry, looked up): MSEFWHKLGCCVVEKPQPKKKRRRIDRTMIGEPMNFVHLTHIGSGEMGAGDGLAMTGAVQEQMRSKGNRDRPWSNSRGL
Sequence of UniProt Q9H444 (Q9H444 whole entry, looked up): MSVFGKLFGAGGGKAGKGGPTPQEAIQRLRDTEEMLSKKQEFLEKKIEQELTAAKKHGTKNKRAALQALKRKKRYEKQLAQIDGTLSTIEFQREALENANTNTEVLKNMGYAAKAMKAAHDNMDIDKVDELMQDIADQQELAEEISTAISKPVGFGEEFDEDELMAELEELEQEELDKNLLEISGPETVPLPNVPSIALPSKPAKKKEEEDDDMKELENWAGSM

Target | log2 fold change [1] | log2 fold change [2] | log2 fold change [3] | log2 fold change [4] | log2 fold change (Nexturastat A) | log2 fold change (vemurafenib) | log2 fold change [5] | log2 fold change [6] | log2 fold change (givinostat) | log2 fold change (barasertib) | log2 fold change [7] | log2 fold change (volasertib) | log2 fold change [8] | log2 fold change (epoxomicin) | log2 fold change [9] | log2 fold change [10] | log2 fold change [11] | log2 fold change (rosiglitazone) | log2 fold change [12] | log2 fold change [13]
CD151 (UniProt P48509) | -0.125 | -0.057 | -0.002 | 0.027 | -0.159 | -0.103 | 0 | -0.21 | 0.018 | -0.052 | 0.277 (active) | 0.157 | -0.068 | 0.041 | -0.011 | -0.058 | 0 | 0.017 | -0.095 | 0.248
CNN2 (UniProt Q99439) | 0.034 | -0.037 | 0.035 | 0.023 | -0.042 | 0.085 | 0.073 | 0.003 | 0.063 | 0.077 | -0.149 | -0.354 (active) | 0.058 | 0.106 | -0.044 | 0.03 | 0.023 | 0.063 | 0.012 | -0.055
CD53 (UniProt P19397) | -0.062 | -0.099 | -0.13 | -0.095 | -0.006 | -0.035 | -0.182 | -0.092 | -0.006 | -0.102 | 0.183 | -0.103 | -0.049 | -0.02 | 0.004 | -0.092 | -0.007 | 0.074 | -0.051 | -0.06
CD55 isoform 7 (UniProt P08174) | 0.037 | -0.006 | 0.021 | 0.049 | 0.072 | -0.031 | -0.053 | 0.088 | 0 | -0.057 | 0.172 | 0.096 | -0.031 | 0.086 | 0.02 | -0.006 | -0.042 | -0.078 | -0.005 | 0.228 (active)
CHMP4C (UniProt Q96CF2) | -0.173 | -0.01 | 0.02 | 0.081 | 0.443 (active) | 0.019 | -0.022 | -0.021 | -0.07 | 0.01 | -0.23 | -0.043 | -0.014 | -0.016 | 0.06 | -0.034 | 0.005 | 0.028 | -0.206 | -0.089
CBR1 (UniProt P16152) | 0.006 | -0.023 | 0.005 | 0.038 | -0.032 | -0.001 | 0.074 | 0.051 | 0.005 | 0.025 | -0.001 | -0.041 | -0.017 | 0.06 | -0.006 | 0 | 0.005 | 0.013 | -0.077 | 0.077
CHMP4B (UniProt Q9H444) | 0.181 | 0.008 | -0.073 | 0.007 | -0.04 | -0.036 | -0.126 | -0.02 | -0.061 | 0.001 | -0.05 | 0.062 | -0.044 | -0.008 | 0.043 | -0.065 | -0.053 | -0.031 | -0.057 | -0.033
C19orf53 (UniProt Q9UNZ5) | 0.056 | 0.016 | -0.065 | -0.196 | 0.184 | -0.189 | -0.044 | 0.146 | 0.021 | -0.096 | 0.205 | 0.412 | 0.045 | -0.264 | 0.104 | 0.239 | -0.189 | -0.182 | 0.34 | 0.2
CHD4 isoform 2 (UniProt Q14839) | 0.011 | -0.028 | 0.062 | -0.014 | 0.087 | 0.068 | 0.116 | 0.101 | 0.154 | 0.121 | -0.124 | -0.382 | 0.158 | 0.069 | -0.051 | 0.098 | 0.048 | 0.058 | 0.1 | -0.073
CLPP (UniProt Q16740) | -0.002 | -0.004 | -0.003 | 0.007 | 0.041 | 0.015 | 0.008 | 0.023 | 0.003 | 0.001 | -0.03 | 0.035 | -0.045 | -0.056 | -0.023 | -0.015 | 0.017 | -0.035 | 0 | 0.081
CSTF3 (UniProt Q12996) | -0.038 | 0.014 | -0.005 | 0.006 | -0.072 | -0.005 | -0.008 | -0.029 | -0.05 | 0.007 | 0.061 | 0.091 | -0.028 | -0.029 | 0 | -0.038 | -0.002 | 0.003 | -0.048 | 0.13
CPT2 (UniProt P23786) | 0.313 | -0.105 | 0.035 | 0.019 | -0.417 | 0.042 | 0.007 | 0.016 | 0.474 | 0.013 | 0.235 | 0.912 (active) | -0.019 | 0.011 | 0.109 | 0.384 | 0.088 | 0.056 | -0.136 | -0.613 (active)
CIT isoform 4 (UniProt O14578) | -0.105 | 0.017 | -0.003 | -0.032 | -0.02 | -0.012 | 0.01 | 0.002 | 0.033 | 0.047 | 0.068 | -0.225 | 0.134 | 0.017 | -0.041 | -0.033 | -0.037 | 0.057 | 0 | -0.033
CDAN1 (UniProt Q8IWY9) | 0.039 | 0.046 | -0.071 | -0.022 | -0.192 | -0.067 | 0.077 | 0.022 | 0.023 | 0.002 | -0.079 | -0.15 | -0.041 | 0.014 | 0.04 | -0.047 | -0.058 | 0.045 | -0.022 | -0.001
CDC42SE1 (UniProt Q9NRR8) | 0.132 | 0.059 | 0.016 | -0.09 | -0.115 | -0.007 | 0.051 | -0.705 | -0.236 | 0.071 | -0.995 (active) | -2.6 (active) | -0.127 | 0.031 | 0.029 | – | 0.05 | -0.017 | -0.074 | –
